# The panel holds about 83,000 compounds, 20% with a hit somewhere; the sample as a whole holds those more often.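 Cell lines were cultured in 96-well plates, exposed to a single compound concentration, and assessed for percent growth 48 hours later.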 Unmarked numbers belong to inactive results. The source made the active and inactive calls. Rule for the calls: active = growth percent below 10; inactive = the rest.
# Test system: MCF7 breast
# Assay: NCI-60 one-dose screen, 48 h (100 = growth as untreated, 0 = no growth, -100 = all killed)
# Conditions: 10 µM
row,Structure (SMILES),growth
1,O=S(=O)(c1ccc(Cl)cc1)c1nc(-c2ccccc2)oc1S(=O)(=O)c1ccc(Cl)cc1,36.3%
2,O=[N+]([O-])c1ccc(-c2nc(-c3ccccc3)c(-c3ccccc3)n2-c2ccc(S(=O)(=O)Nc3ncccn3)cc2)cc1,29.3%
3,Cc1cc(C(F)(F)F)ccc1C(=O)Nc1sc2c(c1C#N)CCC(=O)C2,2.31% (active)
4,Cc1ccn2c(C(=O)c3ccccc3)cc(-c3cc(-c4ccc(N(C)C)cc4)c(C#N)c(N)n3)c2c1,54.3%
5,COc1ccc2ncc(C#Cc3cncc(C(=O)Nc4ccc(CN5CCN(C)CC5)c(C(F)(F)F)c4)c3)n2n1,-71.7% (active)
6,CN1CCN(Cc2ccc(C(=O)Nc3cccc(Nc4ccc5cc(O)ccc5n4)c3)cc2C(F)(F)F)CC1,-78.4% (active)
7,O=C(c1ccc(Cl)cc1)C1[C@H](c2ccccc2Br)[C@@H](c2ccccc2)NC12C(=O)Nc1ccc(Cl)cc12 (some centres not stated),0.103% (active)
8,N#Cc1c(Cl)nc(SCc2ccc(F)cc2)nc1-c1ccc(F)cc1,82.6%
9,CC1=N/C(=C\c2ccc(N(C)C)cc2)C(=O)N1CCc1ccc(S(N)(=O)=O)cc1,91.8%
10,CC1(C)CC[C@]2(C(=O)O)CC[C@]3(C)C(=CC[C@@H]4[C@@]5(C)C/C(=C/c6ccncc6)[C@H](O)C(C)(C)[C@@H]5CC[C@]43C)[C@@H]2C1,24.4%
11,Cc1ccc(/C=C/C(=O)c2ccc(NC(=O)CSc3nnc(-c4c[nH]c5ccccc45)n3-c3ccccc3)cc2)c(C)c1,3.33% (active)
12,COC1=C[C@]23CCC(=O)N2CCc2cc4c(cc2[C@@H]3[C@@H]1OC(=O)CCCC(C)C)OCO4,1.77% (active)
13,COC(=O)c1c(C(=O)OC)c2n(c1C)[C@@H]([C@@H](C)[C@H]1CC[C@H]3[C@@H]4CCC5=CC(=O)CC[C@]5(C)[C@H]4CC[C@]13C)SC2,4.29% (active)
14,O=C(CNc1nc(-c2ccccc2)cs1)Nc1cccc([N+](=O)[O-])c1,-81.6% (active)
15,CN(C(=O)c1ccc(C(C)(C)C)cc1)c1sc2c(c1C#N)CCC(=O)C2,25.7%
16,Cc1cc(C)nc(NS(=O)(=O)c2ccc(N/C(N)=N/c3nccc(-c4ccccc4)n3)cc2)n1,37%

row,Structure (SMILES),growth
1,O=C(NO)c1ccc(Cn2ccc3c(Nc4ccccc4)ncnc32)cc1,14%
2,Cc1noc2c(Cc3ccccc3)nn(CC(=O)N/N=C/c3ccc(Br)cc3)c(=O)c12,45.4%
3,N#Cc1c(-c2ccc(F)cc2)nc(SCc2ccc([N+](=O)[O-])cc2)nc1N1CCOCC1,58.5%
4,COc1ccc(-c2ccc(/C=N/NC(=O)c3[nH]c4ccc(Br)cc4c3-c3ccccc3)s2)cc1,6.19% (active)
5,CC1(c2ccccc2)NC(=O)N(CC(=O)Nc2ccc(C(=O)/C=C/c3ccc(Cl)cc3)cc2)C1=O (configuration not stated),-66.6% (active)
6,O=c1[nH]c2ccccc2cc1CSc1ccc(Nc2nccc(-c3ccc4ccccc4c3)n2)cc1,19%
7,COC(=O)CC1CC1C1Cc2c(nc(N(C)S(C)(=O)=O)nc2C(C)C)-c2ccc(F)cc21 (configuration not stated),67.1%
8,COc1ccc(CN2[C@H](C(=O)NCCCCCCC(=O)NO)Cc3c([nH]c4ccccc34)[C@H]2C2CC2)cc1,6.39% (active)
9,O=C(CSc1nnc(-c2c[nH]c3ccccc23)n1-c1ccccc1)Nc1ccc(C(=O)/C=C/c2cccc([N+](=O)[O-])c2)cc1,-6.63% (active)
10,Cc1ccc(NCC(=O)Nn2c(COc3ccccc3)nc3ccccc3c2=O)cc1,82%
11,C/C(=C\CC/C=C(\C)CC/C=C(\C)CC[C@@H](O)C(C)(C)O)CC/C=C(\C)CC[C@@H](O)C(C)(C)O,13.8%
12,CCOC(=O)N/C(=C1/OCCN1C)[P+](c1ccccc1)(c1ccccc1)c1ccccc1,41.7%
13,COc1cccc(-c2ccc(/C=N/NC(=O)c3[nH]c4ccc(Br)cc4c3-c3ccccc3)o2)c1,4.65% (active)
14,Cn1cc(/C=N/Nc2cccc(Cl)n2)c2ccccc21,35.9%
15,O=C(CNc1nc(-c2ccccc2)cs1)Nc1ccc(Cl)cc1[N+](=O)[O-],-59.3% (active)
16,CCCCCCCCCCCCCCCCCCCC(=O)NCCc1c[nH]c2ccc(OC(=O)CCCC(=O)OCCOOCCOOCCOOCCOOCCOOCCOOCCOOCCOOCCOOCCOOCCOOCCOC)cc12,24.3%

# — PubChem BioAssay (NCI)
